Sampled rows, rich in hits. Any-hit rate of the full collection: about 4%.
FBA Mtb inh = inhibits M. tuberculosis FBA enzyme; AID 588726; actives 2.3% (n = 360,000); inhibition, % at 1 µM; P9WQA3; purified M. tuberculosis FBA, fluorescence read-out;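 also: 0% = vehicle and 100% = reference inhibitor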
GDH-TPI counter-1 = counter-screen for M. tuberculosis FBA inhibitors: GDH-TPI coupled enzymes. AID 588335. actives 1.2% (n = 360,000). inhibition, % at 4.8 µM. GDH-TPI coupled enzyme counterscreen, NADH absorbance; in the data active = inhibition above about 30%;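 also: 0% = DMSO wells and 100% = wells lacking the enzyme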
Mtb UGM inh = inhibitors of M. tuberculosis UDP-galactopyranose mutase | P9WIQ1 | purified UGM, fluorescence polarization probe displacement | actives 0.06% (n = 320,000) | inhibition, % at 10 µM; in the data active = inhibition above about 10%, passing the limit was not always enough
Mtb betalactam = beta-lactam sensitization of Mtb H37Rv. M. tuberculosis H37Rv growth with meropenem, percent inhibition. inhibition, % at 25 µM. AID 434955. actives 0.27% (n = 330,000); call rule not given here;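 also: growth measured after seven days incubation then overnight dye step; 0% = bacteria only wells and 100% = bacteria with antibiotic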
RecA intein inh = Mtb RecA intein splicing inhibition; P9WHJ3; cell-free RecA intein splicing, fluorescence; inhibition, % (no concentration beside the values); actives 0.75% (n = 290,000); AID 2221; in the data active = inhibition above about 30%;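 also: 0% = vehicle wells and 100% = reference inhibitor control wells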
Target sequence (P9WHJ3 whole entry, looked up): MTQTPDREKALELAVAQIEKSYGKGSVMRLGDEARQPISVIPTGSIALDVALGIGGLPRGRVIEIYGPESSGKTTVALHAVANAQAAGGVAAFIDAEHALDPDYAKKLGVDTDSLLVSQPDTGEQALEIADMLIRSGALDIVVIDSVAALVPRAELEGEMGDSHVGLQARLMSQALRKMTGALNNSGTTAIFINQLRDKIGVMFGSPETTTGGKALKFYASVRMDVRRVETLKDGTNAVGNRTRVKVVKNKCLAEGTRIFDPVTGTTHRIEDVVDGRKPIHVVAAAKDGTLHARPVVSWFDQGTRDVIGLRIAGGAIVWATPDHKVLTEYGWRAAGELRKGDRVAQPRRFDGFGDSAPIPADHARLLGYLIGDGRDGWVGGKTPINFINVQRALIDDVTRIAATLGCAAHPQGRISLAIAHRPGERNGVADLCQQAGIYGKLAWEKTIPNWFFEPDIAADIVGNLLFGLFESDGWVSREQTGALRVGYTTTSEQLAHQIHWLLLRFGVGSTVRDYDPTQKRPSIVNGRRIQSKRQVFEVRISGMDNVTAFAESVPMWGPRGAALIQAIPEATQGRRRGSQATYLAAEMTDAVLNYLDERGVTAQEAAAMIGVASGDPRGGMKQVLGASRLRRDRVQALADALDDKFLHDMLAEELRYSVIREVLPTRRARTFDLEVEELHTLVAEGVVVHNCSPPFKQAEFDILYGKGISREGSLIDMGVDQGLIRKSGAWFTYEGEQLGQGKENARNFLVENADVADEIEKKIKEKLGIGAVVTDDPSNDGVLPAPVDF
Rv3671c protease = Rv3671c (M. tuberculosis) protease inhibition | P9WHR9 | inhibition, % at 5.96 µM | actives 0.048% (n = 320,000) | AID 2606; in the data active = inhibition above about 38%;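 also: extracellular domain of Rv3671c used as enzyme; 0% = enzyme with DMSO and 100% = no enzyme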
Mtb FBA confirm = confirmation of M. tuberculosis fructose-bisphosphate aldolase inhibitors; AID 651616; actives 78% (n = 5,600); purified M. tuberculosis FBA, fluorescence read-out; shares compounds with FBA Mtb inh; inhibition, % at 1 µM;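 also: 0% = vehicle wells and 100% = reference inhibitor wells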
GDH-TPI counter-2 = counter-screen for M. tuberculosis FBA inhibitors: GDH-TPI coupled enzyme inhibition; shares compounds with FBA Mtb inh; AID 652141; inhibition, % at 1 µM; GDH-TPI coupled enzyme counterscreen, fluorescence; actives 81% (n = 5,600); in the data active = inhibition above about 10%
The depositor's hits bear a star; ? = inconclusive; nt = no result shown; + = active, no number. Rule as the data show it, unless noted: active = inhibition above about 27%; inactive = the rest.

SMILES	FBA Mtb inh	GDH-TPI counter-1	Mtb UGM inh	Mtb betalactam	RecA intein inh	Rv3671c protease	Mtb FBA confirm	GDH-TPI counter-2
O=Cc1ccc(OCc2ccc3ccccc3c2)cc1	1.1	4.5	-0.5	10.9	-0.2	-6.4	nt	nt
N#Cc1nc(-c2ccccc2)oc1NCc1ccco1	101.2*	16.9	-1.1	0.1	0.9	7.9	58.6*	50.4*
CCNC(=O)/C(C#N)=C/c1c(N2CCOCC2)nc2ccccn2c1=O	42.2*	4.5	-1.6	4.8	-73.3	1.6	175.8*	135.7*
O=C(CCCC(=O)N(CC(=O)NC1CCCC1)Cc1ccccc1)Nc1ccccn1	-0.8	-5.7	-1.7	-13.7	-0.5	0.6	nt	nt
NC(=O)c1sc2cc(C(F)(F)F)cnc2c1-c1cccs1	5.1	9.4	-0.6	-1.7	-6.9	-3.9	nt	nt
Cc1cccn2c(=O)c3cc(C(=O)N4CC(C)CC(C)C4)sc3nc12 (configuration not stated)	5.2	3.7	-1.6	5.4	-13.7	-3.8	nt	nt
O=C(COc1ccc2c3c(c(=O)oc2c1)CCCC3)NCCCn1ccnc1	28.9*	5.9	0.3	5.5	-1.6	-2.9	+	194.0*
Cc1cc(C(=O)COC(=O)c2nccnc2N)c(C)n1C	62.1*	7.9	?	-5.2	0.1	13.7	1.8	5.9
COc1ccccc1NC(=O)CSc1ccc2nnc(-c3ccc(C)cc3)n2n1	1.1	-9.1	0.2	-8.2	-3.1	-8.8	nt	nt
O=C(Nc1cc(S(=O)(=O)N2CCCCC2)ccc1Cl)c1ccccc1NS(=O)(=O)c1ccc(F)cc1	32.9*	8.3	1.2	6.9	1.6	-10.0	-7.1	-6.0
Cn1nnc2c(NCc3ccco3)nccc21	63.5*	-3.4	3.1	-4.5	-0.2	-1.6	52.8*	43.0*
CCO[C@@H]1c2c(ccc3ccc(=O)oc23)OC(C)(C)[C@@H]1O	56.9*	20.4	-0.1	-0.4	nt	-1.1	55.9*	40.0*
CSc1ccc(/C=C(\NC(=O)c2ccccc2)C(=O)NCCN2CCOCC2)cc1	0.2	14.0	-1.6	0.5	-0.5	5.9	nt	nt
Cc1ccn2c(=O)c(NC(=O)c3cccs3)c(C)nc2c1	3.9	22.1	4.7	-10.8	-5.3	-1.1	nt	nt
C=CCNC(=S)N/N=C/c1ccc(C)c([N+](=O)[O-])c1	-2.4	20.3	-1.2	-3.5	nt	7.8	nt	nt
COc1ccc(OC)c(-n2c(O)c(C=Nc3c(C)n(C)n(-c4ccccc4)c3=O)c(=O)[nH]c2=O)c1	4.6	19.5	-1.9	-0.4	-1.4	3.0	nt	nt
COC(=O)c1cc(S(=O)(=O)N2CCN(c3cccc(C)c3C)CC2)c[nH]1	1.6	1.4	-4.0	-0.4	6.5	-3.7	nt	nt
CCN(C(=O)c1cc2c(=O)n3ccccc3nc2s1)C1CCCCC1	72.2*	7.4	2.4	0.1	-37.8	3.7	55.8*	32.2*
CSCC[C@H](NC(=O)c1cc2c([nH]c3ccccc32)c(-c2ccccc2)n1)C(=O)O	47.4*	11.8	2.7	0.7	1.2	-8.9	24.0	15.3*
Cc1c(OC(C)C(=O)NCC(O)c2ccccc2)ccc2c3c(c(=O)oc12)CCC3 (configuration not stated)	28.8*	17.0	2.5	3.1	-1.6	-9.5	+	+
O=C(N/N=C/c1ccc2c(c1)OCO2)c1cc(-c2ccccc2)nc2ccccc12	1.3	15.6	-0.9	4.7	6.3	-52.7	nt	nt
CCc1ccccc1NC(=O)CNC(=O)c1cc(C2CC2)nc2c1cnn2C(C)C	37.3*	4.8	0.5	2.8	nt	-0.4	+	+
CN(C)Cc1c(O)ccc2c(=O)c(-c3ccc(Cl)cc3)coc12	45.7*	21.4	-0.5	1.3	nt	-4.2	42.8*	30.5*
O=C(c1nc2nc(-c3ccccc3)cc(C(F)(F)F)n2n1)N1CCOCC1	19.3	13.4	-1.3	4.2	-4.3	3.7	nt	nt
O=S(=O)(c1cccc(-c2cn3cccnc3n2)c1)N1CCCCCC1	62.1*	5.1	-2.4	-16.2	3.3	-7.2	58.3*	49.0*
SMILES	FBA Mtb inh	GDH-TPI counter-1	Mtb UGM inh	Mtb betalactam	RecA intein inh	Rv3671c protease	Mtb FBA confirm	GDH-TPI counter-2
CCOc1ccc(N(C(C)C(=O)NC(C)CC)S(C)(=O)=O)cc1 (configuration not stated)	-0.9	-9.6	0.3	2.9	-0.8	0.4	nt	nt
COC(=O)C1CCN(C(=O)c2cc(-c3ccc(Cl)s3)nc3ccccc23)CC1	67.8*	15.3	-2.3	26.2	nt	-2.1	146.8*	139.4*
CCOC(=O)C1CCN(C(=O)c2cc3cc4ccc(OC)cc4nc3o2)CC1	106.2*	23.6	3.5	3.0	-7.2	2.1	24.8	16.8*
C/C=C(/C)C(=O)O[C@@H]1c2c(ccc3ccc(=O)oc23)OC(C)(C)[C@@H]1OC(=O)/C(C)=C\C	2.8	16.2	1.6	-0.4	14.5	-6.5	nt	nt
COc1cc([N+](=O)[O-])ccc1NC(=O)CSc1nncn1-c1cccnc1	0.3	12.6	-3.2	7.6	-0.4	-4.5	nt	nt
O=C(COc1ccc2c3c(c(=O)oc2c1)CCCC3)NCc1ccccn1	86.3*	8.6	-2.2	4.9	-2.1	5.9	+	+
C#CCOc1ccc(C2C3=C(CCCC3=O)N(CC(=O)O)C3=C2C(=O)CCC3)cc1Br	90.7*	2.9	-0.3	-5.3	-451.0	-3.7	153.3*	130.7*
O=C(Cn1nc(-c2cccc(Cl)c2)ccc1=O)Nc1ccc(C(=O)NC2CC2)cc1	-0.1	-6.3	-1.7	11.7	-2.1	-4.7	nt	nt
Cc1cc(=O)oc2c(C)c(OCC(=O)c3ccccc3)ccc12	-0.4	3.1	-0.9	1.8	0.6	-2.0	nt	nt
CCN(CC)c1ccc2c(C)c(-c3ccc(N)cc3)c(=O)oc2c1	22.9	20.6	-0.2	59.4	-217.4	13.2	nt	nt
CC(=O)Nc1cccc(NC(=O)C2CCCO2)c1 (configuration not stated)	0.3	1.8	nt	nt	nt	nt	nt	nt
Cc1ccc2oc(-c3ccc(NC(=O)c4ccc5c(c4)OCO5)cc3)nc2c1	8.6	-5.0	0.2	-3.7	-5.3	-3.2	nt	nt
Cc1nc2c(c(C)nn2-c2ccccc2)c(C)c1CCC(=O)NCCCOC(C)C	40.6*	3.0	1.8	?	-0.8	0.5	40.2*	36.1*
CS(=O)(=O)N(CC(=O)N1CCc2ccccc2C1)c1ccc(Cl)cc1F	-0.3	4.0	-1.2	-3.6	-0.4	nt	nt	nt
Cc1cc(C2C(C#N)=C(N)SC(N)=C2C#N)c(C)s1	5.2	10.6	0.4	-6.8	0.5	-13.8	nt	nt
O=C(CN1CCCCC1)Nc1c2c(nc3ccccc13)N(c1ccccc1)CC2	79.6*	3.0	-0.5	0.4	-4.1	0.2	151.7*	125.0*
COC(=O)c1ccc(NC(=O)CCN2CCN(Cc3ccccc3)CC2)cc1	2.7	4.9	-1.9	6.6	nt	6.9	nt	nt
CN(C)NC(=O)c1cccc(Cl)c1	2.0	9.6	-2.3	-10.2	0.4	2.9	nt	nt

Compound activity deposited in PubChem BioAssay by several laboratories.
